Experimental findings from PubChem BioAssay (NCI) are described below.

Test systems include SK-MEL-2 melanoma; SN12C renal; UO-31 renal; TK-10 renal; ACHN renal; CAKI-1 renal; A498 renal; CCRF-CEM leukemia; MOLT-4 leukemia.
Common to all, as to test: NCI-60 one-dose screen, 48 h (100 = growth as untreated, 0 = no growth, -100 = all killed)
Holding throughout (conditions): 10 µM

Compounds without any hit were thinned out: in the full panel of roughly 83,000, 20% have a hit.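 Compound tested at a single concentration for 48 hours in 96-well plates; a percent growth value below 10 was scored as active.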 Unmarked numbers belong to inactive results. Active and inactive are the calls of the source.

Turning to `COc1ccc(C2=NNC(c3sc(Cl)nc3Cl)C2)cc1` (stereo not given), the growth was 62.8% with SK-MEL-2 melanoma; 22.4% in the experiment with SN12C renal; 85.3% in the experiment with UO-31 renal; 116% with TK-10 renal; 105% in the experiment with ACHN renal; 97.4% in the experiment with CAKI-1 renal. Besides, the growth is 102% in the experiment with A498 renal, 17.7% in the experiment with CCRF-CEM leukemia and 7.63% (active) in the experiment with MOLT-4 leukemia.

Regarding `O=C(Nc1ccc(CN2CCOCC2)cc1)c1ccc(-c2cc(Cl)ccc2Cl)o1`, the growth in the experiment with SK-MEL-2 melanoma was 55.5%; in the experiment on SN12C renal, 63.4%; with UO-31 renal, 25.4%; in the experiment on TK-10 renal, 49.4%; with ACHN renal, 41.8%; in the experiment with CAKI-1 renal, 43.5%. Besides, the growth with A498 renal was 87.1%; with CCRF-CEM leukemia it was 38.6%; with MOLT-4 leukemia it was 42.9%.

As to `COc1ccc(-c2cn[nH]c2-c2cc(OC)c(OC)c(OC)c2)cc1`, the growth with SK-MEL-2 melanoma was 29.2%; in the experiment on SN12C renal, 26.3%; in the experiment on UO-31 renal it was 33%; in the experiment with TK-10 renal, 58%; in the experiment on ACHN renal, 20.7%; in the experiment on CAKI-1 renal it was 17.4%. For the same molecule, the growth in the experiment with A498 renal was -12.1% (active); in the experiment on CCRF-CEM leukemia it was 6.38% (active); in the experiment on MOLT-4 leukemia it was 4.95% (active).

For the molecule `Cc1ccc(C)c2c1sc1nc3n[nH]c(N)c3c(=N)n12`, the growth in the experiment with SK-MEL-2 melanoma is 96.1%; in the experiment on SN12C renal, 104%; in the experiment with UO-31 renal, 85.8%; in the experiment with TK-10 renal, 116%; in the experiment on ACHN renal, 101%; with CAKI-1 renal, 90.5%. For the same molecule, the values for the growth in the experiment with A498 renal, with CCRF-CEM leukemia and in the experiment with MOLT-4 leukemia were 103%, 97.3% and 96%, respectively.

Consider `FC(F)(F)c1ccc(-c2cnc(Cl)nc2NC2CCCCCC2)cc1`, for which the growth with SK-MEL-2 melanoma was -4.24% (active); with SN12C renal it was 18.2%; in the experiment with UO-31 renal, 23.5%; in the experiment with TK-10 renal, 32.1%; in the experiment with ACHN renal it was 5.68% (active); with CAKI-1 renal, 67.5%. The figures for the growth in the experiment on A498 renal, in the experiment with CCRF-CEM leukemia and in the experiment with MOLT-4 leukemia were 89.9%, 26.3% and 85.1%, respectively.

For the molecule `CCc1ccc(Nc2cc(C)nc3nc(C)nn23)cc1`, the growth in the experiment with SK-MEL-2 melanoma was 14.5%; with SN12C renal, 26.2%; with UO-31 renal it was 13.4%; with TK-10 renal, -6.1% (active); with ACHN renal, -2.86% (active); in the experiment on CAKI-1 renal, 0.395% (active). Also, the growth in the experiment on A498 renal was 34.7%; with CCRF-CEM leukemia, -10.6% (active); in the experiment with MOLT-4 leukemia it was -20.7% (active).

With `CCN(CC)CCn1c(=N)n(CC(O)c2ccc(Cl)c(Cl)c2)c2ccccc21` (stereo not given), the growth with SK-MEL-2 melanoma is 96.8%; with SN12C renal, 83.3%; in the experiment with UO-31 renal, 64.3%; in the experiment on TK-10 renal, 87.1%; in the experiment on ACHN renal it was 71.5%; with CAKI-1 renal it was 75.4%. Besides, the growth with A498 renal was 52.5%; in the experiment on CCRF-CEM leukemia, 78.9%; in the experiment on MOLT-4 leukemia it was 79.7%.

Consider `C=CCn1c(C)nc2cc(Nc3nc(Nc4ccc5nc(C)n(CC=C)c5c4)c4ccccc4n3)ccc21`, for which the growth in the experiment with SK-MEL-2 melanoma is -84.1% (active); in the experiment on SN12C renal, -69.6% (active); with UO-31 renal it was -94.4% (active); in the experiment on TK-10 renal, -97.2% (active); in the experiment with ACHN renal, -97.4% (active); in the experiment on CAKI-1 renal, -86.4% (active). Besides, the figures for the growth with A498 renal, in the experiment with CCRF-CEM leukemia and in the experiment with MOLT-4 leukemia were -100% (active), -11.3% (active) and -26.8% (active), respectively.

For the molecule `CC(=O)[C@H]1CC[C@H]2[C@@H]3CC[C@@H]4CC=C(C=O)C[C@]4(C)[C@H]3CC[C@]12C`, the growth in the experiment with SK-MEL-2 melanoma was 99.3%; in the experiment on SN12C renal, 93.4%; with UO-31 renal it was 84.8%; with TK-10 renal, 85.2%; in the experiment on ACHN renal it was 92.4%; in the experiment on CAKI-1 renal it was 88.5%. Also, the growth in the experiment on A498 renal was 76.8%; in the experiment with CCRF-CEM leukemia, 82.6%; in the experiment with MOLT-4 leukemia, 72.8%.

In the case of `COc1ccc(-c2nnc(COc3ccc(NC(=O)Nc4cccc(C(F)(F)F)c4)cc3F)o2)cc1`, the growth in the experiment with SK-MEL-2 melanoma was 36.8%; in the experiment with SN12C renal, 48.7%; in the experiment with UO-31 renal, 57.2%; in the experiment on TK-10 renal, 75.3%; in the experiment on ACHN renal, 27.3%; in the experiment on CAKI-1 renal, 50.6%. Besides, the growth is 27.3% in the experiment with A498 renal, 47.7% with CCRF-CEM leukemia and 33.8% with MOLT-4 leukemia.

Consider `O=C(O)CN1C(=O)C=CC1=O`, for which the growth in the experiment on SK-MEL-2 melanoma was 98.2%; with SN12C renal it was 106%; in the experiment with UO-31 renal, 91.6%; with TK-10 renal, 96.7%; with ACHN renal, 104%; in the experiment on CAKI-1 renal, 102%. For the same molecule, the growth in the experiment with A498 renal was 91.6%; in the experiment with CCRF-CEM leukemia it was 107%; in the experiment on MOLT-4 leukemia, 85.2%.

As to `C=C[C@]1(C)C=C2C(=O)[C@@]3(O)OC(=O)[C@@]4(CCCC(C)(C)[C@H]34)[C@@]2(O)CC1`, the growth with SK-MEL-2 melanoma was -66.5% (active); with SN12C renal, -66.5% (active); in the experiment on UO-31 renal, -99.4% (active); in the experiment with TK-10 renal, -95.5% (active); in the experiment with ACHN renal it was -100% (active); in the experiment on CAKI-1 renal, -90.6% (active). For the same molecule, the growth was -94.6% (active) in the experiment with A498 renal, -31.5% (active) with CCRF-CEM leukemia and -13.6% (active) in the experiment on MOLT-4 leukemia.

`COc1cc(-c2cc(-c3ccc(C)cc3)nc3nc(N)[nH]c(=O)c23)ccc1Oc1ccnc2cc(Cl)ccc12`: the growth in the experiment with SK-MEL-2 melanoma is 93%; in the experiment on SN12C renal, 74.2%; with UO-31 renal, 56.3%; in the experiment on TK-10 renal, 120%; in the experiment with ACHN renal, 93.4%; in the experiment with CAKI-1 renal, 83.2%. The growth with A498 renal is 73.4%; in the experiment on CCRF-CEM leukemia, 40.6%; in the experiment on MOLT-4 leukemia it was 49.1%.

With `Nc1ccc(Sc2ccc3c4c2cccc4c(=O)n2c4ccccc4nc32)cc1`, the growth in the experiment with SK-MEL-2 melanoma is 84.1%; with SN12C renal it was 19.2%; in the experiment on UO-31 renal, 9.28% (active); in the experiment with TK-10 renal, 78.6%; in the experiment with ACHN renal, 22.1%; in the experiment on CAKI-1 renal, 5.9% (active). Also, the growth is 58.8% in the experiment with A498 renal, 44.9% in the experiment on CCRF-CEM leukemia and -6.87% (active) in the experiment on MOLT-4 leukemia.

Take `C#C[C@]1(O)CC[C@H]2[C@@H]3CC[C@H]4CC(F)(F)CC[C@]4(C)[C@H]3CC[C@@]21C`: the growth was 115% in the experiment with SK-MEL-2 melanoma; 87.4% with SN12C renal; 102% in the experiment with UO-31 renal; 97.7% in the experiment with TK-10 renal; 89.3% with ACHN renal; 84.6% in the experiment on CAKI-1 renal. The growth with A498 renal was 41.1%; in the experiment on CCRF-CEM leukemia, 74.7%; in the experiment on MOLT-4 leukemia it was 95.7%.
